PubChem BioAssay (EPA / NIEHS)
“And” between values parts separate entries of the source, which are not always exact repeats. Identical values can stand only once. Results filed as inconclusive are left out. The source made the active and inactive calls. How the source made its calls, unless noted: active means hit-call score of the fitted dose curve at least 0.9, where 1 is the maximum; inactive means score below 0.9.

Columns and labels:
[1] = target: human Vitamin D Receptor (VDR), VDR (gene 7421) (UniProt P11473); experiment: ATG_VDR_TRANS: Attagene TRANS-FACTORIAL HepG2 Assay for human Vitamin D Receptor (VDR) (AID 2283022; active means hit-call score of the fitted dose curve at least 0.9, where 1 is the maximum)
Sequence of human Vitamin D Receptor (VDR), VDR (gene 7421) (P11473 whole entry, looked up, the tested form may be a part): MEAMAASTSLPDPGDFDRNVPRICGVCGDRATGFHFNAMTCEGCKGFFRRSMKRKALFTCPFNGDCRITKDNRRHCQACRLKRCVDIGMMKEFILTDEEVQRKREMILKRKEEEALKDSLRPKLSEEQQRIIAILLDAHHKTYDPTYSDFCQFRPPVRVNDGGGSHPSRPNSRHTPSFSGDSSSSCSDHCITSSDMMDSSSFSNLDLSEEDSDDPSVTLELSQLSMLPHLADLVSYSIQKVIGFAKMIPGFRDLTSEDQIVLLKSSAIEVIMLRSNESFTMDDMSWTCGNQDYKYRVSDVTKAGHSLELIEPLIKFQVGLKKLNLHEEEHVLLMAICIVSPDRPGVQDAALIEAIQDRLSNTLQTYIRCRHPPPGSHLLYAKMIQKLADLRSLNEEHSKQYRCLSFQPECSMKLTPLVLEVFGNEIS
How it was run: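 Steps: transfect HepG2 with GAL4-UAS-driven reporter constructs; dose compounds 24 h; isolate RNA, reverse-transcribe, PCR-amplify with 6-FAM-labelled primer extension and HpaI digestion; quantify fragments by capillary electrophoresis relative to DMSO.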

[2] = read-out: Monokine induced gamma interferon (MIG), CXCL9 (gene 4283); experiment: BSK_3C_MIG: BioMAP Diversity Plus: 3C Assay for Monokine induced gamma interferon (MIG) Biomarker Activity (AID 2283021); details: primary human endothelial cells (HUVEC); actives raise or lower the signal
How it was run: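 ELISA measurement of MIG in human umbilical vein endothelial cells 24 h after treatment. Cytotoxicity tracked by SRB staining in parallel cultures; gain or loss of signal fitted relative to DMSO.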

[3] = BSK_3C_SRB: Viability Assessment in the BioMAP Diversity Plus: 3C Assay (AID 2283023); details: primary human endothelial cells (HUVEC);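 further: cells read 24 h after compound dosing; fitted both ways against DMSO so a hit may be signal rise or drop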
How it was run: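 Absorbance at 560 nm of sulforhodamine B-stained (0.1%) total protein served as a cytotoxicity readout in human umbilical vein endothelial cells, 24 h after chemical treatment. Signal was fitted bidirectionally relative to DMSO.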

[4] = read-out: Matrix Metallopeptidase 1 (MMP1), MMP1 (gene 4312); experiment: BSK_BE3C_MMP1: BioMAP Diversity Plus: BE3C Assay for Matrix Metallopeptidase 1 (MMP1) Biomarker Activity (AID 2283024); details: primary human bronchial epithelial cells; actives raise or lower the signal
How it was run: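 ELISA measurement of MMP-1 after 24 h compound exposure of primary human bronchial epithelial cells. Changes in either direction fitted relative to DMSO; parallel SRB staining checked overt cytotoxicity.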

[5] = BSK_3C_Vis: BioMAP Diversity Plus: 3C Assay for Morphology Visualization (AID 2283025); details: primary human endothelial cells (HUVEC);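 further: light microscopy image of cell morphology used as background control; fitted both ways so gain or loss versus DMSO counts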
How it was run: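 Light-microscopy visualization of HUVEC cultures at 24 h post-treatment, with DMSO as baseline for bidirectional fitting.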

[6] = read-out: Pselectin, SELP (gene 6403); experiment: BSK_4H_Pselectin: BioMAP Diversity Plus: 4H Assay for Pselectin Biomarker Activity (AID 2283026); details: primary human endothelial cells (HUVEC); actives raise or lower the signal
How it was run: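 ELISA of surface P-selectin on HUVEC, 24 h after dosing, with parallel SRB staining (0.1% after 10% TCA fixation, 560 nm) for overt cytotoxicity. Activity fitted in both directions relative to DMSO.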

[7] = BSK_4H_SRB: Viability Assessment in the BioMAP Diversity Plus: 4H Assay (AID 2283027); details: primary human endothelial cells (HUVEC);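 further: cells exposed to compound for 24 h before staining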;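 on AC50: curves fitted both ways versus DMSO so AC50 may be loss or gain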
How it was run: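 Cytotoxicity readout: sulforhodamine B (0.1%) staining of total protein after 10% TCA fixation, measured at 560 nm in human umbilical vein endothelium at 24 h. DMSO set the baseline; fitting was bidirectional.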

[8] = BSK_BE3C_SRB: Viability Assessment in the BioMAP Diversity Plus: BE3C Assay (AID 2283028); details: primary human bronchial epithelial cells;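 on AC50: fitted both ways so AC50 may mark signal gain or loss versus DMSO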
How it was run: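 Cells (human bronchial epithelial, primary) are treated with chemicals, and after 24 h the parallel cultures are fixed in 10% TCA. These are then stained with 0.1% SRB and read at 560 nm. Gain or loss of signal is fitted relative to DMSO.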

[9] = read-out: Thrombomodulin, THBD (gene 7056); experiment: BSK_3C_Thrombomodulin: BioMAP Diversity Plus: 3C Assay for Thrombomodulin Biomarker Activity (AID 2283029); details: primary human endothelial cells (HUVEC); actives raise or lower the signal
How it was run: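 ELISA measurement of thrombomodulin on HUVEC surface 24 h after chemical dosing; activity fitted in both directions relative to DMSO vehicle.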

[10] = read-out: Urokinase-type plasminogen activator receptor (uPAR), PLAUR (gene 5329); experiment: BSK_4H_uPAR: BioMAP Diversity Plus: 4H Assay for Urokinase-type plasminogen activator receptor (uPAR) Biomarker Activity (AID 2283030); details: primary human endothelial cells (HUVEC); actives raise or lower the signal
How it was run: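 Cell-surface uPAR ELISA signal, measured 24 h after dosing human umbilical vein endothelial cells, was analyzed with bidirectional fitting relative to DMSO. Parallel SRB staining of total protein tracked overt cytotoxicity.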

With `CCc1ccc(C=O)cc1` as the molecule, how does the outcome [1] read?
Its outcome is “inactive”.

For `CC(=O)Nc1ccc(C)cc1C`, which outcome [1] is on record?
Its outcome is “inactive”.

Which results are given for `Cc1ccc(O)c(C(C)(C)C)c1`?
outcome [2]: inactive; AC50 [3]: 25 µM (active); AC50 [4]: 28.3 µM (active); AC50 [5]: 13.4 µM (active); AC50 [6]: 34.3 µM (active); AC50 [7]: 33.5 µM (active); AC50 [8]: 31.9 µM (active); AC50 [9]: 30.8 µM (active); AC50 [10]: 28.2 µM (active)

Which outcome [1] does the source give for `CN(C)c1ccc(O)c2c1C[C@H]1C[C@H]3[C@H](N(C)C)C(=O)C(C(N)=O)=C(O)[C@@]3(O)C(=O)C1=C2O` here?
Its outcome is “inactive”.

Which outcome [1] does the source give for `O=Cc1ccc(Cl)c([N+](=O)[O-])c1` here?
Its outcome is “inactive”.

Which outcome [1] does the source give for `CCC(C)CCCC(C)(C)O` (centres undefined) here?
Its outcome is “inactive”.

What does the source list for `CC(=O)[C@H]1CC[C@H]2[C@@H]3CC=C4C[C@@H](O)CC[C@]4(C)[C@H]3CC[C@]12C`?
outcome [2]: inactive; AC50 [3]: 11.1 µM (active) and 7.02 µM (active); outcome [4]: inactive; outcome [6]: inactive; outcome [7]: inactive; outcome [8]: inactive; outcome [9]: inactive; outcome [10]: inactive

Which outcome [1] does the source give for `O=C1O[C@@H]2[C@@H](O)[C@H](O)O[C@@H]2[C@H]1O` here?
The outcome was “inactive”.

With `Cc1c(Cl)c(=O)oc2cc(O)ccc12` as the molecule, how does the outcome [1] read?
The outcome was “inactive”.

Which outcome [1] does the source give for `O=C1CCc2ccccc2O1` here?
The outcome was “inactive”.

With `O=Nc1ccc(Nc2ccccc2)cc1` as the molecule, how does the outcome [1] read?
The outcome was “inactive”.

With `CCCCc1ccc(N)cc1` as the molecule, how does the outcome [1] read?
Its outcome is “inactive”.

Which outcome [1] does the source give for `c1ccc(CCCc2ccccn2)cc1` here?
Its outcome is “inactive”.

For `CCOC(=O)c1ccccc1OC`, which outcome [1] is on record?
Its outcome is “inactive”.
